PubChem BioAssay AID1490 (National Center for Advancing Translational Sciences (NCATS), 2009)
Several values for one entry are separate records, joined by “and”; a condition that tells them apart may be missing. Identical values can stand only once. Screen size: about 310,000 compounds; about 11,000 (3.5%) were called active. Another 4% or so got no clear call; they are omitted. The call rests on the fitted dose curve; in most records, active means well fitted inhibition curve with a large enough effect; inconclusive means small, poorly fitted or top-dose-only effect, or another doubt; inactive means no such curve, though single readings can be large or run the other way. This excerpt belongs to a sample that is enriched for actives.

Each molecule was assayed against 4'-phosphopantetheinyl transferase ffp (Bacillus subtilis) (UniProt Q9F4F7) (assay: qHTS Assay for Inhibitors of Bacillus subtilis Sfp phosphopantetheinyl transferase (PPTase)). Conditions: Biochemical Sfp PPTase activity.
Outline: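 With Hepes-Na pH 7.6 buffer containing 10 mM MgCl2, Sfp (15 nM) modified BHQ-2-YbbR (12.5 uM) using rhodamine-CoA (5 uM). Two reads 30 minutes apart at 525/598 nm yielded each well's rate.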
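Further: the enzyme is Sfp with the accession as filed and its product quenches rhodamine fluorescence.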
Potency means the concentration at half of the fitted maximal effect.
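Wherever largest response in the series, negative = inhibition is given: 0% = enzyme reaction without inhibitor and -100% = no enzyme wells.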

| Compound | largest response in the series, negative = inhibition | Potency |
| --- | --- | --- |
| CCn1c(SCc2ccccc2)nc2c(c1=O)SCC2 | 11.2% (inactive) | – |
| COc1ccc(/C=C/C(=O)N2CCCC2)cc1OC | -0.604% (inactive) | – |
| COC(=O)[C@@H]1CC2=CC(=O)CC[C@]2(C)[C@@]23O[C@@H]2C[C@@]2(C)[C@@H](CC[C@@]24CCC(=O)O4)[C@H]13 | 10% (inactive) | – |
| COc1ccc(N(C(=O)c2cccnc2)S(=O)(=O)c2ccc(OC)c(OC)c2)cc1 | 3.04% (inactive) | – |
| CCOc1ccc(S(=O)(=O)NCCCn2ccnc2)cc1NC(C)=O | 13.6% (inactive) | – |
| O=C(NNc1ccccn1)c1ccc(Cl)nc1 | – | 56.2 µM (active) |
| COc1cccc(N(CC(=O)NC2CCCC2)C(=O)CCCC(=O)Nc2ccccn2)c1 | 7.32% (inactive) | – |
| COc1ccc(CNc2ncncc2-c2ccccc2C)c(OC)c1 | -23.8% (inactive) | – |
| CCc1ccc(Oc2coc3cc(O)ccc3c2=O)cc1 | 12.7% (inactive) | – |
| Cc1ccc2occ(/C=N/NC(=O)c3ccccc3C)c(=O)c2c1 | 18.5% (inactive) | – |
| Cc1cc2c(cc1S(=O)(=O)CCC(=O)NCc1ccccc1)OCC(=O)N2 | 18.5% (inactive) | – |
| CCN(CC)CCCNC(=O)c1c(O)c2cc(F)cc3c2n(c1=O)C(C)CC3 (stereo not drawn) | 2.11% (inactive) | – |
| CCOc1cccc(/C=N/N2C(=O)CSC2=S)c1O | – | 10 µM (active) |
| O=C(Cc1ccc(F)cc1)N/N=C/c1ccc2c(c1)OCO2 | 18.6% (inactive) | – |
| Cc1ccc(C)c(SCc2nc3sc(C(=O)O)c(C)c3c(=O)[nH]2)c1 | -17.2% (inactive) | – |
| CCOC(=O)CSc1nc2sc3c(c2c(=O)[nH]1)CC(C)(C)OC3 | -10.3% (inactive) | – |
| O=C(Nc1ccc(NC(=O)c2ccco2)c(Cl)c1)c1cccc([N+](=O)[O-])c1 | 5.01% (inactive) | – |
| CCc1cccc(NC(=O)CCCN2C(=O)C(c3ccccc3)Oc3cccnc32)c1 (stereo not drawn) | 11.6% (inactive) | – |
| Cn1c(=O)[nH]c(=O)c2c1[nH]c(=S)n2Cc1ccccc1 | – | 44.7 µM (active) |
| C=CCOc1cccc(CNCc2cccnc2)c1 | -13.5% (inactive) | – |
| C=CCn1c(C)cc(C2=NNC(=NCC)SC2)c1C | – | 56.2 µM (active) |
| COCCNC(=O)Nc1ccc2nc(-c3ccco3)c(-c3ccco3)nc2c1 | – | 4.47 µM (active) |
| Cc1noc(C)c1-c1cc(NCc2cccnc2)ncn1 | -20.7% (inactive) | – |
| Cn1c(CNC(=O)c2ccccc2F)nnc1SCc1ccc(F)cc1 | -14.5% (inactive) | – |

| Compound | largest response in the series, negative = inhibition | Potency |
| --- | --- | --- |
| Cc1ccc(CNC(=O)Cn2cnc(S(=O)(=O)N3CCCCC3)c2)o1 | 14.3% (inactive) | – |
| CN(C)CCNc1ccc(-c2n[nH]c(=O)c3ccccc23)cc1[N+](=O)[O-] | 16.7% (inactive) | – |
| Cc1ccc(-c2nn(-c3ccccc3)cc2CN(Cc2ccccc2)C(=O)CCC(=O)O)o1 | – | 8.91 µM (active) |
| CCN(CC)c1ccc(/C=N/Nc2nc(C)cc(=O)[nH]2)cc1 | -16.8% (inactive) | – |
| Cc1ccc(NC(=O)c2cc(-c3ccc(C)o3)nc3ccccc23)nc1 | – | 10 µM (active) |
| O=C(COC(=O)c1cccs1)NCc1cccs1 | 10.5% (inactive) | – |
| CCOC(=O)C1(Cc2ccccc2C)CCCN(C(=O)c2ccc(COC)o2)C1 (stereo not drawn) | -22.7% (inactive) | – |
| Nc1nc(NCc2ccccc2)n(-c2ccccc2)n1 | 16.4% (inactive) | – |
| Cc1cccc(N2CCN(C(=O)CCS(=O)(=O)c3ccc4c(c3)NC(=O)C(C)S4)CC2)c1C (stereo not drawn) | 10.9% (inactive) | – |
| Cc1ccc(S(=O)(=O)N(C)C)cc1NC(=O)c1ccccc1Br | 14% (inactive) | – |
| S=c1[nH]c2ccccc2c2ccccc12 | – | 50.1 µM (active) |
| O=C(CC1Nc2ccccc2NC1=O)Nc1ccccc1NC(=O)CC1Nc2ccccc2NC1=O (stereo not drawn) | -13.5% (inactive) | – |
| Cc1ccc(C(=O)CNc2ccc(F)cc2)cc1 | -8.3% (inactive) | – |
| O=C(Nc1ccc(Cl)cc1)c1cccc(OC(=S)N2CCOCC2)c1 | 5.61% (inactive) | – |
| CCC(=O)Nc1ccc(-c2ccc(N3CCCCC3)nn2)cc1 | 14.4% (inactive) | – |
| S=c1[nH]nc(-c2ccncc2)n1/N=C/c1ccccc1Cl | -1.85% (inactive) | – |
| O=C(CN1CCCCCC1)Nc1c(Cl)cc(Cl)cc1Cl | 6.16% (inactive) | – |
| O=C(Nc1ccnn1C1CCN(C/C=C/c2ccc(F)cc2)CC1)C1CCCC1 | -2.59% (inactive) | – |
| C[C@]12CC[C@@H]3C(=CCc4cc(O)ccc43)[C@@H]1CCC2=O | -11.9% (inactive) | – |
| CC(CC(=O)N1CCN(c2ccccc2)CC1)c1ccccc1 (stereo not drawn) | 3.18% (inactive) | – |
| NC(=O)C[C@@H]1NC(=O)CNC(=O)c2cc([N+](=O)[O-])cc(I)c2NCCC(C(N)=O)NC1=O (stereo partly drawn) | -12.4% (inactive) | – |
| O=[N+]([O-])c1cccc(/C([O-])=C(/C(=S)Nc2ccccc2F)[n+]2ccccc2)c1 | – | 17.8 µM (active) |
| CC(C)CCN1NC2(CCC(C)CC2)NC1=S (stereo not drawn) | – | 79.4 µM (active) |
| O=C(CN1CCOCC1)N/N=C/c1ccc(-c2ccc(Br)cc2)o1 | -29.3% (inactive) | – |

| Compound | largest response in the series, negative = inhibition | Potency |
| --- | --- | --- |
| COc1ccc(NC(=O)C2C3CCC(O3)C2C(=O)O)cc1OC (stereo not drawn) | -8.26% (inactive) | – |
| O=C(/C=C/c1cccc(F)c1)NC1CC1 | 29.9% (inactive) | – |
| CCOc1cc(C)ccc1OCc1nnc(SCC(=O)Nc2cccc(C(=O)O)c2)n1-c1ccccc1 | 22.3% (inactive) | – |
| COc1ccc(NC(=O)CCCN2C(=O)C(c3ccccc3)Oc3cccnc32)cc1 (stereo not drawn) | 1.64% (inactive) | – |
| COc1ccc([N+](=O)[O-])cc1NCC(=O)c1ccc(C)cc1 | -11.6% (inactive) | – |
| CCN(CC)S(=O)(=O)c1ccc(C(=O)N2CCN(C3=NS(=O)(=O)c4ccccc43)CC2)cc1 | 14.9% (inactive) | – |
| CCOc1ccc(CN2CCN(CCCc3ccccc3)C(CCO)C2)cc1 (stereo not drawn) | 7.43% (inactive) | – |
| COC(=O)[C@@]1(Cc2ccc(F)cc2)[C@H]2c3cc(C(=O)N(C)C)n(CCc4c[nH]c5ccc(OC)cc45)c3C[C@H]2CN1C(=O)c1ccccc1 | 0.76% (inactive) | – |
| Cc1ccccc1NC(=O)CN1C(=O)N/C(=C\c2cccn2-c2cccc(C(=O)O)c2)C1=O | – | 20 µM (active) |
| O=[N+]([O-])c1cccc(S(=O)(=O)NCc2ccccn2)c1 | 1.73% (inactive) | – |
| COC(=O)C1=C(N)Oc2cc(C)[nH]c(=O)c2C1c1ccc(Cl)cc1 (stereo not drawn) | 1.3% (inactive) | – |
| Cc1ccc(C)c2[nH]c(=O)c(CCNC(=O)c3cccs3)cc12 | 6.07% (inactive) | – |
| O=C(NC1CCCCC1)c1cc(C2CC2)on1 | 2.59% (inactive) | – |
| COc1ccc(CNC(=O)C(c2ccc(O)cc2)N(Cc2ccco2)C(=O)c2snc(C(N)=O)c2N)cc1 (stereo not drawn) | 8.78% (inactive) | – |
| COc1cc(/C=C2\SC(=O)NC2=O)ccc1OCc1ccc(Cl)nc1 | -9.24% (inactive) | – |
| O=c1[nH]c2ccccc2n2c(-c3ccccc3)nnc12 | – | 1.26 µM (active) |
| Cc1cccc(C)c1NC(=O)C1CCCN1C(=O)OC(C)(C)C (stereo not drawn) | 0.244% (inactive) | – |
| O=C(NC1CCCC1)C(=O)c1c[nH]c2ccccc12 | 20.8% (inactive) | – |
| CC(Sc1nnc2c(n1)C1CCC2(C)C1(C)C)C(=O)Nc1ccccc1 (stereo not drawn) | 6.3% (inactive) | – |
| O=c1[nH]c2c(c(=O)n1Cc1ccccc1)CCC2 | 4.99% (inactive) | – |
| OCCC(O)CO (stereo not drawn) | -2.96% (inactive) and -0.468% (inactive) and 9.51% (inactive) | – |
| CCN1C(=NCCc2cccnc2)N[C@@H](c2ccccc2)C(C(=O)OC)=C1C | 4.98% (inactive) and 1.06% (inactive) | – |
| CCOC(=O)c1csc(CCNC(=O)c2oc3c(Cl)cc(C)cc3c2C)n1 | -19.2% (inactive) | – |
| COc1ccccc1C(=O)N1CC2(C)CC1CC(C)(C)C2 (stereo not drawn) | 23.6% (inactive) | – |

| Compound | largest response in the series, negative = inhibition | Potency |
| --- | --- | --- |
| CCOC(=O)c1c(NC(=O)C2(C)Cc3ccccc3C(=O)O2)sc2c1CCCC2 (stereo not drawn) | – | 35.5 µM (active) |
| COc1ccc(CN2CCC(=O)c3ccccc3S2(=O)=O)cc1 | -5.49% (inactive) | – |
| CC(=O)c1sc(N/N=C\c2ccc(C)cc2)nc1C | -20.4% (inactive) | – |
| Oc1c(C(c2ccco2)N2CCC3(CC2)OCCO3)sc2ncnn12 (stereo not drawn) | – | 28.2 µM (active) |
| COc1ccc(CNC(=O)CN(c2ccc(OC)c(Cl)c2)S(=O)(=O)c2ccc(C)cc2)cc1 | 17.9% (inactive) | – |
| Cn1c(Cn2nnc3ccccc32)nnc1SCC(=O)c1ccccc1F | – | 50.1 µM (active) |
| COc1ccc(C(=O)Nc2c(N)nc(SCC(=O)Nc3ccc(C(C)=O)cc3)[nH]c2=O)cc1 | -14.5% (inactive) | – |
| O=C(CCCN1C(=O)/C(=C/c2ccco2)SC1=S)Nc1ccccc1 | – | 31.6 µM (active) |
| Cc1cc(C)c2c(-c3ccc(F)cc3)c(C#N)c(=O)n(C)c2n1 | 10.3% (inactive) | – |
| O=C(COc1ccc(Cl)cc1)NCCS(=O)(=O)N1CCN(c2ccc(F)cc2)CC1 | -3.01% (inactive) | – |
| O=C(CSc1ccc(-c2ccc(F)cc2)nn1)Nc1ccc2c(c1)OCCO2 | -25.1% (inactive) | – |
| CC(C)(C)OC(=O)N1CCC(C(=O)NNC(=O)c2ccc(Cl)cc2Cl)CC1 | 5.93% (inactive) | – |
| O=C(Nc1ccccc1)/C(=C\c1ccco1)NC(=O)c1ccco1 | – | 44.7 µM (active) |
| COc1ccc(CN2CCNC(=O)C2CC(=O)NCc2cn[nH]c2-c2ccccc2)c(F)c1 (stereo not drawn) | 15.4% (inactive) | – |
| Cc1ccc(NC(=O)Cn2nnc(C(=O)NCc3ccco3)c2N)c(C)c1 | -4.99% (inactive) | – |
| COC(=O)C1=CN(Cc2ccc(OC)cc2)C=C(C(=O)OC)C1c1ccc(O)c(OC)c1 | -3.15% (inactive) | – |
| O=S(=O)(c1ccccc1)N(Cc1cccc(F)c1)c1ccccc1 | 13.8% (inactive) | – |
| CCOC(=O)C(C)n1cnc2c(nnn2-c2cccc(OC)c2)c1=O (stereo not drawn) | 30.5% (inactive) | – |
| O=C(NCc1ccc(Cl)cc1)NCc1ccc(Cl)cc1 | -3.32% (inactive) | – |
| Cc1cc(C)cc(OCC(=O)NC(C)c2ccccc2)c1 (stereo not drawn) | -3.71% (inactive) | – |
| COC(=O)c1ccccc1NC(=S)NC(=O)c1ccccc1F | 10.1% (inactive) | – |
